PubChem BioAssay (NCATS)
Unmarked numbers belong to inactive results. Inconclusive results are not listed. A call without a number means that no potency is given here. Activity calls are given as the source filed them. Calls follow the shape of the dose curve; as a rule, active = well fitted curve in the direction sought with a large enough effect; inconclusive = small, poorly fitted or top-dose-only effect, or another doubt; inactive = no such curve, though single readings can be large; an effect the other way counts as inactive or inconclusive.

How the values were obtained:
[1] = Primary qHTS for inhibitors of nuclear receptor binding SET domain protein 2 (NSD2) in an isogenic RCH-ACV NSD2 p.E1099K mutant (9B) (AID 1645876); also: nearly all actives have a fitted effect of over 70% in size
[2] = Primary qHTS for inhibitors of nuclear receptor binding SET domain protein 2 (NSD2) in an RCH-ACV wild type WT cells (2C) (AID 1645877); also: nearly all actives have a fitted effect of over 70% in size
[3] = target: Glutathione peroxidase 1 (Homo sapiens) (UniProt P07203); experiment: Primary qHTS Assay for Inhibitors of Recombinant Selenoprotein Glutathione Peroxidase 1 (GPX1) (AID 1845191); also: nearly all actives have a fitted effect of over 65% in size
Procedure, shortened: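 GR-coupled readout: NADPH consumption tracked by fluorescence, ex 340/em 450 nm, at t=0 and after 15 min at RT. Final mix 10 nM GPX1, 1 mM GSH, 0.5 mM CHP, 0.5 mM NADPH, 100 nM GR, 0.01% BSA, following 30 min enzyme–compound preincubation.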

[4] = target: Phospholipid hydroperoxide glutathione peroxidase GPX4 (Homo sapiens) (UniProt P36969); experiment: Primary qHTS Assay for Inhibitors of Recombinant Selenoprotein Glutathione Peroxidase 4 (GPX4) (AID 1845192); also: nearly all actives have a fitted effect of over 65% in size
Procedure, shortened: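 Steps: GPX4 plus compound, 30 min RT; add GR/GSH/NADPH master mix; start with cumene hydroperoxide; read 340/450 nm fluorescence at 0 and 15 min. Finals were 200 nM GPX4, 1 mM GSH, 0.5 mM CHP, 0.5 mM NADPH, 100 nM GR.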

[5] = target: Luciferin 4-monooxygenase (Photinus pyralis) (UniProt P08659); experiment: Primary firefly luciferase (FLuc) qHTS assay for identification of artifact compounds. (AID 1845220); details: outcome: dose series up to 54.1 µM unless noted; also: nearly all actives have a fitted effect of over 60% in size
Procedure, shortened: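 Titrated compounds were incubated 15 min at RT, protected from light, with luciferin and ATP at 10 uM; reaction started with 10 nM FLuc, luminescence imaged at 5 min, and concentration-response fitted by Hill equation.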

[6] = Primary fluorescence-based thiol-reactive (MSTI) qHTS assay for identification of artifact compounds. (AID 1845221); also: nearly all actives have a fitted effect of over 65% in size; also: potency is read from the fitted curve at half-maximal effect
Procedure, shortened: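 One-hour, room-temperature, dark incubation of compound with 4 uM MSTI in PBS (pH 7.4, 2% DMSO) precedes a fluorescence read at 525 nm excitation, 598 nm emission; Hill-equation fitting yields concentration-response values.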

[7] = system: Nanoluciferase (engineered Oplophorus gracilirostris luciferase); experiment: Primary Nanoluciferase (NLuc) qHTS assay for identification of artifact compounds. (AID 1845222);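 also: NLuc secreted into diluted conditioned medium of S16 cells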
Procedure, shortened: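 qHTS format, against NLuc in S16 cell-conditioned medium. Nano-Glo substrate 1:100 was added after 15 min at room temperature. Luminescence was taken after a further 5 min.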

CRL-7250 = normal cell line; experiment: Cytotoxic Profiling of Annotated Libraries Using Quantitative High-Throughput Screening (AID 1296008); details: Five cell lines viability, CellTiter-Glo ATP luminescence, 48-72 h; max response: stronger effect = lower value; also: nearly all actives have a fitted effect of over 60% in size
Procedure, shortened: (§1)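 Cells exposed to compounds for 48 or 72 hr at 37 degrees Celsius. Viability read as ATP-coupled luminescence with CellTiter-Glo after 10 min at room temperature.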

HEK293 = experiment: as above; details: Five cell lines viability, CellTiter-Glo ATP luminescence, 48-72 h; max response: stronger effect = lower value
Procedure, shortened: as §1

HaCat = experiment: as above; details: Five cell lines viability, CellTiter-Glo ATP luminescence, 48-72 h; max response: stronger effect = lower value
Procedure, shortened: as §1

NIH3T3 = experiment: as above; details: Five cell lines viability, CellTiter-Glo ATP luminescence, 48-72 h; max response: stronger effect = lower value
Procedure, shortened: as §1

C33A = experiment: Primary qHTS to identify gynecologic anti-cancer compounds using libraries of approved drugs and bioactive compounds (AID 1345084); details: Gynecologic cancer cell panel viability, ATPlite luminescence, 48 h; series mostly up to 57.5 µM; also: nearly all actives have a fitted effect of over 55% in size
Procedure, shortened: (§2)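 In this quantitative HTS, cell killing is estimated from loss of ATP-dependent luciferase light. Cells see five compound concentrations over a 48 h exposure.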

CASKI = experiment: as above; details: Gynecologic cancer cell panel viability, ATPlite luminescence, 48 h; series mostly up to 57.5 µM
Procedure, shortened: as §2

Es-2 = experiment: as above; details: Gynecologic cancer cell panel viability, ATPlite luminescence, 48 h; series mostly up to 57.5 µM
Procedure, shortened: as §2

Hek293T = experiment: as above; details: Gynecologic cancer cell panel viability, ATPlite luminescence, 48 h, control line for the selectivity index; series mostly up to 57.5 µM
Procedure, shortened: as §2

OV90 = experiment: as above; details: Gynecologic cancer cell panel viability, ATPlite luminescence, 48 h; series mostly up to 57.5 µM
Procedure, shortened: as §2

PA-1 = experiment: as above; details: Gynecologic cancer cell panel viability, ATPlite luminescence, 48 h; series mostly up to 57.5 µM
Procedure, shortened: as §2

Tov-21-G = experiment: as above; details: Gynecologic cancer cell panel viability, ATPlite luminescence, 48 h; series mostly up to 57.5 µM
Procedure, shortened: as §2

Tov112D = experiment: as above; details: Gynecologic cancer cell panel viability, ATPlite luminescence, 48 h; series mostly up to 57.5 µM
Procedure, shortened: as §2

[8] = system: Zika virus NS2B-NS3 protease (linked construct); experiment: Primary screen NINDS Rhodamine qHTS for Zika virus inhibitors (AID 1347160); also: nearly all actives have a fitted effect of over 55% in size
Procedure, shortened: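 Single-chain NS2B-NS3 protease, 25 nM, pH 8.0; compounds preincubated 15 min. Activity: Rhodamine110 release from 1.5 microM substrate over 15 min, room temperature, data fitted to 4-parameter Hill.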

Phospholipid hydroperoxide glutathione peroxidase GPX4 (Homo sapiens), sequence (P36969 whole entry, looked up): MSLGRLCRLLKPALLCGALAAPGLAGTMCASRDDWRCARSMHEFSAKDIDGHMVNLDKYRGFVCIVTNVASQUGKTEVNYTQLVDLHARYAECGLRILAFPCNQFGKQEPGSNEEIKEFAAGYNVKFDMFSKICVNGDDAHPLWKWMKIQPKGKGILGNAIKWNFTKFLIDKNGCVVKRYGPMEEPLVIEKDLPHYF
Glutathione peroxidase 1 (Homo sapiens), sequence (P07203 whole entry, looked up): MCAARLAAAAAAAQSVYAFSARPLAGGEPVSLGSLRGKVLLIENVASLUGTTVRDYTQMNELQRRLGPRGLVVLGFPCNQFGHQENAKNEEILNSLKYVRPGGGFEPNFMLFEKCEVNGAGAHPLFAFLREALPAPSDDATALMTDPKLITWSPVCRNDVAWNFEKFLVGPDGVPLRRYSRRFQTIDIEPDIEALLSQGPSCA

Q: Which results are given for `C=CCN1CC[C@]23c4c5ccc(O)c4O[C@H]2[C@@H](O)CC[C@@]3(O)[C@H]1C5`?
A: Potency [1]: inactive; Potency [2]: inactive; Potency [3]: inactive; Potency [4]: inactive; outcome [5]: inactive; Potency [6]: inactive; Potency [7]: inactive; max response (CRL-7250): -15.6%; max response (HEK293): -13.2%; max response (HaCat): 3.65%; max response (NIH3T3): -28.6%; Potency (C33A): inactive; Potency (CASKI): inactive; Potency (Es-2): inactive; Potency (Hek293T): inactive; Potency (OV90): inactive; Potency (PA-1): inactive; Potency (Tov-21-G): inactive; Potency (Tov112D): inactive

Q: For `CCC(C)/C=C(C)/C=C/C1=CC2=C(Cl)C(=O)C(C)(OC(C)=O)C(=O)C2=CO1` (stereo unspecified), which Potency [1] is on record?
A: inactive

Q: What about the Potency [3] of the same compound?
A: inactive

Q: What about the Potency [4] of the same compound?
A: inactive

Q: What about the outcome [5] of the same compound?
A: inactive

Q: What about the Potency [6] of the same compound?
A: 1.31 µM (active)

Q: And the Potency [7]?
A: inactive

Q: And the max response (CRL-7250)?
A: -20%

Q: What about the max response (HEK293) of the same compound?
A: -69.1%

Q: What about the max response (HaCat) of the same compound?
A: -66.3%

Q: And the max response (NIH3T3)?
A: -56.4%

Q: And the Potency (C33A)?
A: inactive

Q: And the Potency (CASKI)?
A: inactive

Q: What about the Potency (Es-2) of the same compound?
A: inactive

Q: What about the Potency (Hek293T) of the same compound?
A: inactive

Q: What about the Potency (OV90) of the same compound?
A: inactive

Q: And the Potency (PA-1)?
A: inactive

Q: And the Potency (Tov-21-G)?
A: inactive

Q: What about the Potency (Tov112D) of the same compound?
A: inactive

Q: What does the source list for `CCC(C)(O)C1(C(=O)O)COC(=O)C1` (stereo unspecified)?
A: Potency [8]: inactive; Potency [1]: inactive; Potency [2]: inactive; Potency [3]: inactive; Potency [4]: inactive; outcome [5]: inactive [at 86.2 µM]; Potency [7]: inactive; max response (CRL-7250): -3.51%; max response (HEK293): 0.689%; outcome (HaCat): inactive; max response (NIH3T3): -1.83%; Potency (C33A): inactive; Potency (CASKI): inactive; Potency (Es-2): inactive; Potency (Hek293T): inactive; Potency (OV90): inactive; Potency (PA-1): inactive; Potency (Tov-21-G): inactive; Potency (Tov112D): inactive

Q: What does the source list for `CC(=O)O[C@H]1CN2CCC1CC2`?
A: Potency [8]: inactive; Potency [1]: inactive; Potency [2]: inactive; Potency [3]: inactive; Potency [4]: inactive; outcome [5]: inactive; Potency [6]: inactive; Potency [7]: inactive; max response (CRL-7250): -2.3%; max response (HEK293): -3.42%; max response (HaCat): 1.98%; max response (NIH3T3): 1.29%; Potency (C33A): inactive; Potency (CASKI): inactive; Potency (Es-2): inactive; Potency (Hek293T): inactive; Potency (OV90): inactive; Potency (PA-1): inactive; Potency (Tov-21-G): inactive; Potency (Tov112D): inactive

Q: Which Potency [8] does the source give for `COc1ccc(CN(C(=O)[C@@H](N)Cc2c(C)cc(C(N)=O)cc2C)[C@@H](C)c2ncc(-c3ccccc3)[nH]2)cc1C(=O)O` here?
A: inactive

Q: What about the Potency [1] of the same compound?
A: inactive

Q: And the Potency [2]?
A: inactive

Q: And the Potency [3]?
A: inactive

Q: What about the Potency [4] of the same compound?
A: inactive

Q: And the outcome [5]?
A: inactive

Q: What about the Potency [6] of the same compound?
A: inactive

Q: What about the Potency [7] of the same compound?
A: inactive

Q: What about the max response (CRL-7250) of the same compound?
A: -8.53%

Q: What about the max response (HEK293) of the same compound?
A: -8.03%

Q: And the max response (HaCat)?
A: 1.02%

Q: What about the max response (NIH3T3) of the same compound?
A: -6.08%

Q: And the Potency (C33A)?
A: inactive

Q: What about the Potency (CASKI) of the same compound?
A: inactive

Q: And the Potency (Es-2)?
A: inactive

Q: And the Potency (Hek293T)?
A: inactive

Q: And the Potency (OV90)?
A: inactive

Q: What about the Potency (PA-1) of the same compound?
A: inactive

Q: And the Potency (Tov-21-G)?
A: inactive

Q: What about the Potency (Tov112D) of the same compound?
A: inactive
